According to the supplement of paper PMC10849652:
Targets with a hit are over-represented here; the source holds about 7,900 in all. About 0.6% of all pairs of compound and target were hits. Values without a mark were called inactive.

Columns and labels:
Assay in all cases: log2 fold change, soluble protein after heating vs DMSO (PISA); higher = thermal stabilisation; K562 cells, 10 uM, 30 min; active = over 0.2 and 3.5 SD of the protein, either way, in both replicates (recomputed)
[1] = compound: CC1=C(C=C(C=C1)NC(=O)C2=CC(=CC=C2)C(C)(C)C#N)NC3=CC4=C(C=C3)N=CN(C4=O)C
Procedure, shortened: (§1)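 K562 cells at 2×10^6 cells/mL were given 10 μM compound for 30 min. Aliquots then went through 3 min of heating across 48°C-58°C, were pooled, and were extracted in PBS with 0.5% NP-40 at 4°C, and the supernatant after 21,000xg for 90 min was quantified by TMTpro 16plex LC-MS/MS with channel sums equalised. Thermal stability relative to control samples, from duplicates, is given as log2 fold change.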

[2] = compound: CC1=C(C=C(C=C1)NC(=O)C2=CC(=CC=C2)N(C)C)NC(=O)C3=CC=C(C=C3)O
Procedure, shortened: as §1

[3] = compound: CC1=CC=C(C=C1)SC2=C3C=C(SC3=CN=C2)C(=O)N
Procedure, shortened: as §1

[4] = compound: CC1=NC(=CC=C1)C2=C(N=C(N2)C(C)(C)C)C3=CC4=NC=CN=C4C=C3
Procedure, shortened: as §1

Nexturastat A = compound: CCCCN(Cc1ccc(C(=O)NO)cc1)C(=O)Nc1ccccc1 [Nexturastat A]
Procedure, shortened: as §1

vemurafenib = compound: CCCS(=O)(=O)Nc1ccc(F)c(C(=O)c2c[nH]c3ncc(-c4ccc(Cl)cc4)cc23)c1F [vemurafenib]
Procedure, shortened: as §1

[5] = compound: CCCS(=O)(=O)Nc1ccc(F)c(C(=O)c2c[nH]c3ncc(Cl)cc23)c1F
Procedure, shortened: as §1

[6] = compound: CCCc1cc(C)[nH]c(=O)c1CNC(=O)c1cc(-c2ccnc(N3CCN(C)CC3)c2)cc2c1cnn2C(C)C
Procedure, shortened: as §1

givinostat = compound: CCN(CC)Cc1ccc2cc(COC(=O)Nc3ccc(C(=O)NO)cc3)ccc2c1 [givinostat]
Procedure, shortened: as §1

barasertib = compound: CCN(CCCOc1ccc2c(Nc3cc(CC(=O)Nc4cccc(F)c4)[nH]n3)ncnc2c1)CCOP(=O)(O)O [barasertib]
Procedure, shortened: as §1

[7] = compound: CC[C@@H]1C(=O)N(C)c2cnc(Nc3ccc(C(=O)NC4CCN(C)CC4)cc3OC)nc2N1C1CCCC1
Procedure, shortened: as §1

volasertib = compound: CC[C@@H]1C(=O)N(C)c2cnc(Nc3ccc(C(=O)N[C@H]4CC[C@H](N5CCN(CC6CC6)CC5)CC4)cc3OC)nc2N1C(C)C [volasertib]
Procedure, shortened: as §1

[8] = compound: CC[C@H](C)N1C=C(C2=C(C=C(C=C21)C3=CN=C(C=C3)N4CCNCC4)C(=O)NCC5=C(C=C(NC5=O)C)C)C
Procedure, shortened: as §1

epoxomicin = compound: CC[C@H](C)[C@@H](C(=O)N[C@@H]([C@@H](C)O)C(=O)N[C@@H](CC(C)C)C(=O)[C@]1(CO1)C)NC(=O)[C@H]([C@@H](C)CC)N(C)C(=O)C [epoxomicin]
Procedure, shortened: as §1

[9] = compound: CCn1c(C(=O)N(C2CC2)C2CC2)cc2c3c(ncn3C)c(Nc3cc(C)n(C)n3)nc21
Procedure, shortened: as §1

[10] = compound: CCn1cc(-c2ccnc3[nH]c(-c4cccc(CN(C)C)c4)cc23)c(-c2ccc(NC(=O)N(C)C)cc2)n1
Procedure, shortened: as §1

[11] = compound: CN(C)CC(=O)Nc1ccc2[nH]c(=O)c3ccccc3c2c1
Procedure, shortened: as §1

rosiglitazone = compound: CN(CCOC1=CC=C(C=C1)C[C@H]2C(=O)NC(=O)S2)C3=CC=CC=N3 (racemic) [rosiglitazone]
Procedure, shortened: as §1

[12] = compound: CN1C2=C(C3=C1C(=O)N(N=C3)CC4=CC(=CC=C4)N)SC(=C2)S(=O)C
Procedure, shortened: as §1

[13] = compound: CN1CCC(CNc2ccc3ncc(-c4cccc(OC(F)(F)F)c4)n3n2)CC1
Procedure, shortened: as §1

Chain of UniProt O15530 (O15530 whole entry, looked up): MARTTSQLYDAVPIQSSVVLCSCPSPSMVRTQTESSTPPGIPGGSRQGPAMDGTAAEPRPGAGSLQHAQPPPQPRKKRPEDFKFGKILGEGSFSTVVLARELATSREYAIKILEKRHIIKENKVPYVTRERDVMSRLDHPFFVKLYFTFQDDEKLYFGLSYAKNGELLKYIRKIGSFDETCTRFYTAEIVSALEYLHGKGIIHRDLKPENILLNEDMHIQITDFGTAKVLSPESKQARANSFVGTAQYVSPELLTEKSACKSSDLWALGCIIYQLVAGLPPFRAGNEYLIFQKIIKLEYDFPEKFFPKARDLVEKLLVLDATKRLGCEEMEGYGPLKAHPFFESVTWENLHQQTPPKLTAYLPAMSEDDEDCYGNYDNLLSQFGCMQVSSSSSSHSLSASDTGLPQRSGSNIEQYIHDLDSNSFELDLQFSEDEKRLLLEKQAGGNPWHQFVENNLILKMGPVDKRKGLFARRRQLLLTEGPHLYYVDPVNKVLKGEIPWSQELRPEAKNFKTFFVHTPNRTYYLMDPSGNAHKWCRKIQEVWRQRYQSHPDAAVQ
Chain of UniProt P25788 (P25788 whole entry, looked up): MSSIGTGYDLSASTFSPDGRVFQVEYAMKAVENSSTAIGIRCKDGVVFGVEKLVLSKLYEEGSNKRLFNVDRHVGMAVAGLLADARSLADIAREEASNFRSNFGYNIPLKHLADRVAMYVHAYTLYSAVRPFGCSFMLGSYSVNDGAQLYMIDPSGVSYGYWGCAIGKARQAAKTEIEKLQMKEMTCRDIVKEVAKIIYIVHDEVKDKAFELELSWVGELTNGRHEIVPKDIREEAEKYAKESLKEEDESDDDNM
Chain of UniProt O00232 (O00232 whole entry, looked up): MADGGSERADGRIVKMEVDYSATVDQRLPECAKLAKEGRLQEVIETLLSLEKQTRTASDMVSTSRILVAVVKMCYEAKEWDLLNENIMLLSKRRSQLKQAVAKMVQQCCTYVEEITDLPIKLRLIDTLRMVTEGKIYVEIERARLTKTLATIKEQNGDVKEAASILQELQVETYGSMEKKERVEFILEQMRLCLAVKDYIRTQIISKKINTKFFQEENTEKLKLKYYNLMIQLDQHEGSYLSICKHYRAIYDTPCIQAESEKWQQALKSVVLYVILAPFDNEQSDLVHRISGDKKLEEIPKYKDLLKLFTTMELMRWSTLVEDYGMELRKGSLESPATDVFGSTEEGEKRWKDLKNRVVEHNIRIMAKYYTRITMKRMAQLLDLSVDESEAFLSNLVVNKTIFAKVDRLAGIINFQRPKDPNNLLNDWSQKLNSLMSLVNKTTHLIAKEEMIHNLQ
Chain of UniProt Q8NEB9 (Q8NEB9 whole entry, looked up): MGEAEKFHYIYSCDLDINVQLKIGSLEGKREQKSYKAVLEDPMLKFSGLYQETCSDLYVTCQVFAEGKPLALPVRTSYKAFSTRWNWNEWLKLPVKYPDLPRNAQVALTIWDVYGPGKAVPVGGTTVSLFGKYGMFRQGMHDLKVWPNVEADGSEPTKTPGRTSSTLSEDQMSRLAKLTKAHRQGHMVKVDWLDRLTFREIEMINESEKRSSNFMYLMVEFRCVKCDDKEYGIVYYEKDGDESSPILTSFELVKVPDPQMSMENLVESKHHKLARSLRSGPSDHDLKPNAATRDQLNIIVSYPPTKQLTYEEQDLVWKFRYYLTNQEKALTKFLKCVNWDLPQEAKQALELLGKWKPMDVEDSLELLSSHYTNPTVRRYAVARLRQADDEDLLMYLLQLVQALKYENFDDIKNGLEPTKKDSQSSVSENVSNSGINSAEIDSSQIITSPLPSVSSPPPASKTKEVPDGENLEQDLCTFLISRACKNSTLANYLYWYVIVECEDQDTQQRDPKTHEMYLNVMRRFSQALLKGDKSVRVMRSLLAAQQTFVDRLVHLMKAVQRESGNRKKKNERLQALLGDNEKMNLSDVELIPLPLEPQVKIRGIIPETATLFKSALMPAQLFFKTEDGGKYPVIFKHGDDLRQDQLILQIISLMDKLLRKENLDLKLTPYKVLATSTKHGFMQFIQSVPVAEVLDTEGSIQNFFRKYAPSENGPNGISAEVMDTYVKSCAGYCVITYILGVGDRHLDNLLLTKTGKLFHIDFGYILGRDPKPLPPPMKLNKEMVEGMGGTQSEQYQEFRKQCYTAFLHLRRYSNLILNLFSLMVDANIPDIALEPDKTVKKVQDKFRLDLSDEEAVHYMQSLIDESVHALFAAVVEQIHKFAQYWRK
Chain of UniProt Q8WXF1 (Q8WXF1 whole entry, looked up): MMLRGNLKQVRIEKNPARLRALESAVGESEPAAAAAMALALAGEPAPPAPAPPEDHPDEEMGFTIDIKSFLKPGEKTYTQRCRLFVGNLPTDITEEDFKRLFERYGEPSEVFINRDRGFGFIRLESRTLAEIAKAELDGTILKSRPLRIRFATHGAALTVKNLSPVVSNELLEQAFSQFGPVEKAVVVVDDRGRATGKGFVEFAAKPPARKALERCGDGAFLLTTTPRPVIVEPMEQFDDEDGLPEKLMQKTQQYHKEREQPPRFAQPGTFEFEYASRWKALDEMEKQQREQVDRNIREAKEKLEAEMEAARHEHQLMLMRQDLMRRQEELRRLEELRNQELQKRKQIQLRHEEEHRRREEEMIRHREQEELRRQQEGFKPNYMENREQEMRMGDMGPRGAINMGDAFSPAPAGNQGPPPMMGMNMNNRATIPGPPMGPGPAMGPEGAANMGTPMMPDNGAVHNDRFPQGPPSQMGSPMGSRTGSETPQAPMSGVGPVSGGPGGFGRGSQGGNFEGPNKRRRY
Chain of UniProt Q9UBV8 (Q9UBV8 whole entry, looked up): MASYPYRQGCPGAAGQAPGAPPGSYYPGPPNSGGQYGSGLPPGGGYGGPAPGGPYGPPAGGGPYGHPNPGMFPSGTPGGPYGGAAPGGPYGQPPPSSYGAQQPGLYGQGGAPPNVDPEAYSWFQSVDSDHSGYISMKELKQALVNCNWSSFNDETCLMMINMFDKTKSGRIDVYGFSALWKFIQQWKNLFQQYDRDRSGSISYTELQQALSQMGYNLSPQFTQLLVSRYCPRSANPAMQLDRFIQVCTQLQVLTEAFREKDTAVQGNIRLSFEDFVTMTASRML
Chain of UniProt O95453 (O95453 whole entry, looked up): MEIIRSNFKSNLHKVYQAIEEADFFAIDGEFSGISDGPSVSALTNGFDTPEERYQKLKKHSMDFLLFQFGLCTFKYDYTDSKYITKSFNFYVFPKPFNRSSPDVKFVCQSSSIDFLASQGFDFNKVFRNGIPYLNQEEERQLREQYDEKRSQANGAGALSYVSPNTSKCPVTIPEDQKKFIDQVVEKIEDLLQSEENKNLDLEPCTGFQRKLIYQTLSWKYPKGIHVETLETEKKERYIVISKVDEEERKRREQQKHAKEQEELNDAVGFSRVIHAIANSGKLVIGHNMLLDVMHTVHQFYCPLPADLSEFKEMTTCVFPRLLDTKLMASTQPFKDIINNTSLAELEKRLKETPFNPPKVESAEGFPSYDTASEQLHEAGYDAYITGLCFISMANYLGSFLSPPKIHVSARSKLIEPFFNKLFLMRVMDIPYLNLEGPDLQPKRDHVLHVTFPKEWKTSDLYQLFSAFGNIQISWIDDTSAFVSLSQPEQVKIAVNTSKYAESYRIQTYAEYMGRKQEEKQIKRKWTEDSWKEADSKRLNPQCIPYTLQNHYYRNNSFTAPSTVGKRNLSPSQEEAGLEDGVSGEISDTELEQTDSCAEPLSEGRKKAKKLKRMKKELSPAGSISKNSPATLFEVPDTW
Chain of UniProt Q92871 (Q92871 whole entry, looked up): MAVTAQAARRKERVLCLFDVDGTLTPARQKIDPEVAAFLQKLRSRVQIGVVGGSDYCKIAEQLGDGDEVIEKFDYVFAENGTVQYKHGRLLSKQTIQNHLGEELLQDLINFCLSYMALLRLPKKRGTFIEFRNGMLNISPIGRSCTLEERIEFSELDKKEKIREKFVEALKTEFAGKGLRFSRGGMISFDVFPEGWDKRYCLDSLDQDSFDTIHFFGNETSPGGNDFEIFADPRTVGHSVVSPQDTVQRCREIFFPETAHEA
Chain of UniProt Q9UG56 (Q9UG56 whole entry, looked up): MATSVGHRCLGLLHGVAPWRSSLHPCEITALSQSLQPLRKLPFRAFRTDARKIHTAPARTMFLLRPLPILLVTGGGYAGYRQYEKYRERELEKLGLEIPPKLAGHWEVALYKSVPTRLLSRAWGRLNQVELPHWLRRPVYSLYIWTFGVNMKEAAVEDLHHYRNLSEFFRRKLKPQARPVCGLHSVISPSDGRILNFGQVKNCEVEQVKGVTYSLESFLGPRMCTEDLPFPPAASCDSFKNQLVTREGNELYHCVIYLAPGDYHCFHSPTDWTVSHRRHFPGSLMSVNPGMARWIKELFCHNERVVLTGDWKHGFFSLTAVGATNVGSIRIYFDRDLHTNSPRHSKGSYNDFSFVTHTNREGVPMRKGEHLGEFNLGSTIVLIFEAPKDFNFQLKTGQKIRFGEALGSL
Chain of UniProt Q5VTL8 (Q5VTL8 whole entry, looked up): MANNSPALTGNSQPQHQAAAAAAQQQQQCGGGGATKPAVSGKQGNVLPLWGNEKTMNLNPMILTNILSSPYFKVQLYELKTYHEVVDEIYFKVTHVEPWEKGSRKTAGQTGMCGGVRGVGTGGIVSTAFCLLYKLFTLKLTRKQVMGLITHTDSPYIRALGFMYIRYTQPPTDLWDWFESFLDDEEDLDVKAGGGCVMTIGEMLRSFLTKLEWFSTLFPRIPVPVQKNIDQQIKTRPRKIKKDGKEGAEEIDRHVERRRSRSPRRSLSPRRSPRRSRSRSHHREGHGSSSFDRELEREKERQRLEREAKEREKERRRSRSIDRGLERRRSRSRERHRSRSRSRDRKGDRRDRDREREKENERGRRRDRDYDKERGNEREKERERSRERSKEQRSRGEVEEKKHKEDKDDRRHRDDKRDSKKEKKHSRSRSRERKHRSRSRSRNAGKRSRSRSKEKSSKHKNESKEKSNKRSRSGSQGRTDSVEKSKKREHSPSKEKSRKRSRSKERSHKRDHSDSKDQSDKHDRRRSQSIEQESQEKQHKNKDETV

Target | log2 fold change [1] | log2 fold change [2] | log2 fold change [3] | log2 fold change [4] | log2 fold change (Nexturastat A) | log2 fold change (vemurafenib) | log2 fold change [5] | log2 fold change [6] | log2 fold change (givinostat) | log2 fold change (barasertib) | log2 fold change [7] | log2 fold change (volasertib) | log2 fold change [8] | log2 fold change (epoxomicin) | log2 fold change [9] | log2 fold change [10] | log2 fold change [11] | log2 fold change (rosiglitazone) | log2 fold change [12] | log2 fold change [13]
PYGB (UniProt P11216) | -0.284 (active) | 0.015 | 0.008 | 0.005 | -0.074 | 0.009 | -0.023 | -0.044 | 0.012 | 0.001 | -0.199 | -0.572 (active) | 0.036 | -0.045 | -0.203 | 0.023 | 0.012 | -0.004 | 0.021 | -0.071
PRPF38B (UniProt Q5VTL8) | -0.001 | 0.001 | -0.012 | 0.015 | -0.011 | 0.043 | 0.042 | -0.006 | 0.007 | 0.012 | -0.152 | -0.231 | 0.015 | -0.002 | -0.012 | -0.02 | -0.01 | 0.009 | 0.018 | -0.073
PSMD12 (UniProt O00232) | 0.066 | -0.004 | -0.005 | -0.011 | 0.047 | -0.031 | 0.009 | 0.052 | -0.002 | -0.044 | 0.03 | 0.158 | 0.02 | -0.278 | -0.008 | 0.017 | -0.007 | -0.038 | 0.01 | 0.062
PSMA3 (UniProt P25788) | 0.01 | 0.027 | -0.025 | 0.013 | -0.039 | -0.001 | -0.019 | -0.011 | -0.011 | -0.034 | 0.067 | 0.134 | -0.025 | -0.169 | 0.043 | 0.002 | -0.003 | -0.039 | -0.027 | 0.046
PEF1 (UniProt Q9UBV8) | -0.011 | -0.075 | 0.027 | 0.013 | 0.032 | 0.008 | 0.073 | -0.045 | 0.022 | 0.122 | -0.144 | -0.329 (active) | 0.035 | 0.101 | 0.045 | 0.002 | -0.061 | -0.022 | -0.005 | 0.048
PRMT3 (UniProt O60678) | 0.016 | -0.025 | 0.044 | 0.076 | -0.026 | 0.056 | 0.055 | 0 | -0.013 | 0.035 | -0.126 | -0.411 (active) | 0.039 | 0.033 | 0.005 | -0.093 | 0.039 | 0.077 | -0.008 | -0.953 (active)
PDPK1 (UniProt O15530) | -0.026 | -0.055 | 0.019 | -0.007 | -0.12 | 0.03 | 0.003 | -0.018 | 0.032 | 0.035 | -0.136 | -0.232 | 0.034 | 0.055 | -0.035 | -0.05 | 0.034 | 0.064 | -0.008 | -0.275
POLR3B (UniProt Q9NW08) | 0.024 | -0.062 | -0.008 | 0.022 | 0.026 | 0.003 | 0.172 | 0.063 | 0.138 | 0.114 | 0.029 | -0.44 | 0.134 | 0.07 | -0.069 | -0.028 | 0.075 | 0.035 | 0.105 | -0.058
PRKAR1A (UniProt P10644) | 0.15 | -0.051 | 0.059 | -0.103 | 0.053 | -0.028 | -0.085 | 0.203 | 0.055 | -0.01 | 0.213 | -0.054 | -0.068 | -0.122 | 0.071 | 0.001 | 0.023 | -0.032 | 0.132 | 0.705 (active)
PISD (UniProt Q9UG56) | -0.015 | 0.002 | 0.013 | 0.085 | 0.022 | -0.068 | 0.049 | 0.009 | 0.024 | 0.026 | -0.136 | -0.117 | -0.017 | -0.002 | -0.029 | -0.076 | -0.113 | 0.027 | -0.036 | -0.192
PSMC1 (UniProt P62191) | 0.024 | 0.033 | -0.038 | -0.069 | 0.026 | -0.064 | -0.06 | -0.012 | -0.073 | -0.073 | 0.038 | 0.129 | -0.015 | -0.342 (active) | 0.042 | 0.092 | -0.003 | -0.038 | 0.031 | 0.051
PIK3C3 (UniProt Q8NEB9) | 0.003 | 0.015 | -0.046 | -0.085 | 0.54 (active) | -0.001 | 0.02 | -0.051 | 0.088 | -0.015 | 0.16 | 0.153 | 0.023 | -0.071 | 0.044 | -0.117 | -0.03 | -0.022 | 0.025 | 0.015
PSPC1 (UniProt Q8WXF1) | 0.022 | 0.011 | 0.01 | 0.007 | 0.053 | -0.003 | 0.135 | 0.167 | 0.036 | 0.01 | -0.046 | -0.167 | 0.1 | 0.031 | 0.003 | -0.054 | 0.012 | -0.058 | 0.041 | 0.029
PARN (UniProt O95453) | -0.038 | -0.004 | 0.004 | 0.013 | -0.069 | 0 | 0.043 | -0.058 | 0.059 | 0.057 | -0.146 | -0.401 (active) | 0.059 | 0.051 | -0.021 | -0.076 | 0.017 | 0.017 | -0.057 | -0.196
POGLUT1 (UniProt Q8NBL1) | -0.063 | -0.027 | -0.081 | -0.024 | -0.025 | -0.139 | -0.034 | 0.043 | 0.052 | -0.022 | 0.007 | -0.054 | 0.013 | 0.012 | -0.051 | 0.089 | -0.083 | -0.019 | 0.039 | 0.26 (active)
PMM1 (UniProt Q92871) | -0.164 | 0.007 | -0.037 | 0.027 | -0.037 | -0.007 | -0.012 | -0.165 | -0.013 | -0.003 | -0.029 | -0.239 | -0.024 | -0.002 | -0.025 | 0.08 | 0.009 | 0.047 | -0.061 | -0.018
